Inconclusive results are not listed. A call without a number means that no potency is given here. The source made the active and inactive calls. Calls follow the shape of the dose curve; as a rule, active = well fitted antagonist curve with a large enough effect in the main read-out, with a control signal flat; inconclusive = small, poorly fitted or top-dose-only effect; inactive = no such curve, though single readings can be large or run the other way.

For the test, the target named is Neuropeptide S receptor (Homo sapiens) (UniProt Q6W5P4). Kind of test: Confirmation Concentration-Response Assay for Antagonists of the Neuropeptide S Receptor: Calcium Signal Transduction, SAR for Probe. Conditions: CHO-NPSR cells, NPS-induced calcium fluorescence, FDSS; series mostly up to 19.3 µM. From the text: NIH Chemical Genomics Center [NCGC] NIH Molecular Libraries Probe Production centers Network [MLPCN] MLPCN Grant: X01-DA026210-01 Assay Submitter (PI): Heilig, Markus Alexander NCGC Assay Overview: Neuropeptide S receptor (NPSR), previously known as GPR154, is a recently de-orphanized G protein coupled receptor. Its endogenous ligand is the 20 amino acids peptide Neuropeptide S (NPS). […] NPS and its receptor are found in various tissues. Specifically they are highly expressed in brain areas that have been implicated in modulation of arousal, stress and anxiety. Central administration of NPS in mice produces an unusual profile of activity by inducing wakefulness and arousal, while at the same time suppressing anxiety. Therefore, NPSR may represent a novel drug target for the treatment of sleep and anxiety disorders. To identify NPSR antagonists, we developed a cell-based assay with transfected NPS receptor. NPS can stimulate the production of cAMP as well as release intracellular calcium in Chinese hamster ovary cells stably expressing NPS receptor. This change in intracellular calcium can be detected using a calcium indicator dye on a calcium imaging plate reader system (FDSS).
Neuropeptide S receptor (Homo sapiens), sequence (Q6W5P4 whole entry, looked up): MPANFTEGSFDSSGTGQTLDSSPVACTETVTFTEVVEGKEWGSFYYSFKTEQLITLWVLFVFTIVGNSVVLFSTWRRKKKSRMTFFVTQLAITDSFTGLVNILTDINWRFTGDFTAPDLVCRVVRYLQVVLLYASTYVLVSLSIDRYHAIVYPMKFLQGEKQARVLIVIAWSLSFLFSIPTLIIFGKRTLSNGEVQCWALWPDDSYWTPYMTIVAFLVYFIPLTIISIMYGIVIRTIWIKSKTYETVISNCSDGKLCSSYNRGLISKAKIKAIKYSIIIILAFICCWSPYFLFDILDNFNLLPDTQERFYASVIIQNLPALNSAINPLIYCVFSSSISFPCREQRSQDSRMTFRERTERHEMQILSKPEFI
NCGC Assay Protocol Summary: A Chinese hamster ovary (CHO) cell line stably expressing the NPS receptor (CHO-NPSR) was obtained from Dr. Heilig lab at NIAAA and maintained in F-12 Kaighn's media (Invitrogen, Carlsbad, CA, 21127) supplemented with 10 % FBS, 100 units/ml penicillin, 100 ug/ml streptomycin and 250 ug/ml geneticin at 37C, 5% CO2 in a humidified atmosphere. Before the assay, aliquots of cells were frozen and stored at -135C. The assay was performed on a FDSS-7000 kinetic plate reader in 1536-well format. For both agonist (1-220s) and antagonist (221-400s) phases, the maximums of kinetic fluorescence responses were converted separately into text files using the instrument's software data export utility. Data for agonist response were normalized to the controls for basal activity (DMSO only) and 100% activation (NPS). […] AC50 values were determined from concentration-response data modeled with the standard Hill equation. NPS 1536-well FDSS assay protocol: (1) Frozen CHO-NPSR cells were thaw, washed once with fresh media and resuspended in F-12 Kaighn's media supplemented with 10 % FBS, 100 units/ml penicillin and 100 ug/ml streptomycin. Cells were plated at 3 ul/well (1200 cells) to black, clear-bottom, tissue-culture treated 1536-well plates, and then cultured at 37C, 5 % CO2 for 16 to 30 hours. (2) Add 3 ul of calcium dye (from High Performance PBX Calcium Assay Kit, BD Biosciences). The calcium dye was prepared according to the manufactory's instruction. (3) Incubation at 37C, 5 % CO2 for 60 to 120 min. (4) Load plates to FDSS-7000. The following steps were performed on FDSS-7000. (5) Record fluorescent background (Ex 480 nm, Em 520-560 nm) for 10 s. (6) Add 23 nl/well of compound in DMSO solution. The final titration for each compound was between 0.6 nM and 46 uM. Record agonist response for 210 s. (7) Add 2 ul of stimulation reagent (1X HBSS buffer, 0.1% BSA, 60 nM NPS). Record antagonist response for 140 s. Keywords: MLSMR, MLPCN, NIH Roadmap, qHTS, NCGC, NPS, Neuropeptide S Antagonists
In the case of `CCCCCN1C=CC=C/C1=C\C=C(C#N)C#N`, the Potency entry was “inactive”. For `Cc1c(P(=S)(c2ccccc2)c2ccccc2)c2ccccc2n1Cc1ccccc1` the value was “inactive”; for `O=P(c1ccccc1)(c1ccccc1)c1cnc2ccccn12`, “inactive”. In the case of `CCOC(=O)c1ccc(-n2cnc3c(c2=N)C(c2cccc(OC)c2)c2c(ccc4ccccc24)O3)cc1` (stereo not given), the Potency was 2.76 µM (active).

For `S=C(Nc1ccccc1)Nc1nccs1`, the Potency result is “inactive”.

For `Cc1cc(C)n(-c2nc(NC(C)C)nc(NC(C)C)n2)n1`, the Potency entry is “inactive”. As to `COc1ccc2c(c1)Oc1ncn(CCN3CCOCC3)c(=N)c1C2c1ccc(OC)c(OC)c1` (stereo not given), the Potency is 11 µM (active). In the case of `O=C1OC(c2ccccc2)(c2ccccc2)N2CCN(C(=O)NCc3ccc(F)cc3)CC12` (stereo not given), the Potency is 0.139 µM (active).

For the compound `COc1ccc(C2c3c(N)nc(CCCc4ccccc4)nc3Oc3ccc4ccccc4c32)cc1OC` (stereo not given), the Potency entry was “inactive”. Under `NC(=O)OCC(COC(N)=O)c1ccccc1` stands “inactive”; under `COc1cccc(C2c3c(ncn(-c4cccc(OC)c4)c3=N)Oc3ccc4ccccc4c32)c1` (stereo not given), 5.52 µM (active); under `COc1cccc(C2c3c(ncn(-c4ccccc4C#N)c3=N)Oc3ccc4ccccc4c32)c1` (stereo not given), 4.38 µM (active). Consider `COc1cccc(C2c3c(ncn(-c4ccccc4C)c3=N)Oc3ccc4ccccc4c32)c1` (stereo not given), for which the Potency is 5.52 µM (active). Under `COc1cccc(C2c3c(ncn(-c4ccc(NC(C)=O)cc4)c3=N)Oc3ccc4ccccc4c32)c1` (stereo not given) stands 5.52 µM (active); under `CN(C)C(=O)Oc1cccc([N+](C)(C)C)c1`, “inactive”. For `COc1ccc(C2c3c(n(CCCc4ccccc4)cnc3=N)Oc3ccc4ccccc4c32)cc1OC` (stereo not given) the value was 5.52 µM (active); for `O=C(NCc1ccc(F)cc1)n1cc(P(=S)(c2ccccc2)c2ccccc2)c2ccccc21`, “inactive”. Under `COc1ccc(C2c3c(N)nc(CCc4ccccc4)nc3Oc3ccc4ccccc4c32)cc1OC` (stereo not given) stands “inactive”; under `Cc1c(P(=S)(c2ccccc2)c2ccccc2)[n+]2ccccc2n1CC(=O)c1ccccc1`, 2.76 µM (active). Consider `Cn1nc(-c2ccc(Cl)cc2)nc2c(=O)n(C)c(=O)nc1-2`, for which the Potency entry was “inactive”. Under `COc1cccc(N2CCN(c3ncnc4c3[nH]c3ccc(F)cc34)CC2C)c1` (stereo not given) stands 0.631 µM (active); under `COc1cccc(C2c3c(ncn(-c4ccc5c(c4)OCO5)c3=N)Oc3ccc4ccccc4c32)c1` (stereo not given), 0.552 µM (active); under `COc1ccc(-n2cnc3c(c2=N)C(c2cccc(OC)c2)c2c(ccc4ccccc24)O3)cc1` (stereo not given), 4.38 µM (active). Under `CCC(C)n1c(=O)c(C(=O)Nc2ccccc2S(N)(=O)=O)c(O)c2ccccc21` (stereo not given) stands “inactive”; under `COc1cccc(C2c3c(ncn(-c4ccncc4)c3=N)Oc3ccc4ccccc4c32)c1` (stereo not given), 4.38 µM (active). As for `COc1cccc(C2c3c(ncn(-c4ccccc4C(C)(C)C)c3=N)Oc3ccc4ccccc4c32)c1` (stereo not given), the Potency was 4.38 µM (active). For `COc1cccc(C2c3c(ncn(-c4ccc(F)cc4)c3=N)Oc3ccc4ccccc4c32)c1` (stereo not given) the value was 3.48 µM (active); for `O=[N+]([O-])c1ccc(-c2nc(C(Cl)Cl)c3ccccc3n2)cc1`, “inactive”.

As to `COc1ccc(C(=O)N(Cc2ccco2)Cc2cccs2)c(O)c1`, the Potency result is “inactive”. Take `Cc1nc2ccccn2c1P(=O)(c1ccccc1)c1ccccc1`: the Potency entry was “inactive”.

For `Cc1ccc(Nc2cc(C)nn2-c2nc(C)cc(C)n2)cc1`, the Potency result is “inactive”. For `c1ccc(P(c2ccccc2)c2cnc3ccccn23)cc1` the value was 11 µM (active); for `CCCN1C(=O)/C(=C\C=C2/C=CN(CC)c3ccccc32)SC1=S`, “inactive”; for `C/C(=N\Nc1ncc(Cl)cc1Cl)c1ccccn1`, 2.51 µM (active). Under `CN(C)C(=S)N=Nc1[nH]c2ccccc2c1O` stands “inactive”. Under `COc1cccc(C2c3c(ncn(-c4ccccc4SC)c3=N)Oc3ccc4ccccc4c32)c1` (stereo not given) stands 0.438 µM (active); under `COC(=O)c1ccc(C(=O)OC)c(NC(=O)CSc2cccc[n+]2[O-])c1`, “inactive”. In the case of `COc1ccc(C2c3c(ncn(Cc4ccccc4)c3=N)Oc3ccc4ccccc4c32)cc1OC` (stereo not given), the Potency was 1.39 µM (active). Under `COc1ccc(C2c3c(nc(CCc4ccccc4)[nH]c3=O)Oc3ccc4ccccc4c32)cc1OC` (stereo not given) stands “inactive”. For `CN(C)c1nc(=Nc2cccc(Cl)c2)ss1` the value was “inactive”.

For the origin of these results see PubChem BioAssay AID2567 (National Center for Advancing Translational Sciences (NCATS), 2010).
